Mtb bLac sens – beta-lactam sensitization of Mtb H37Rv, H37Rv; M. tuberculosis H37Rv growth with meropenem, percent inhibition; inhibition, % at 25 µM; 330,000 tested, 0.27% active; AID 434955, 2010; call rule not given here;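 also: growth measured after seven days incubation then overnight dye step; 0% = bacteria only wells and 100% = bacteria with antibiotic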
Rv3671c protease – Rv3671c serine protease inhibitors, primary screen, biochemical, fluorescence polarization, M. tuberculosis H37Rv; AID 2606, 2010; 320,000 tested, 0.048% active; P9WHR9; inhibition, % at 5.96 µM; in the data active = inhibition above about 38%;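 also: extracellular domain of Rv3671c used as enzyme; 0% = enzyme with DMSO and 100% = no enzyme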
Target sequence (P9WHR9 whole entry, looked up, the tested form may be a part): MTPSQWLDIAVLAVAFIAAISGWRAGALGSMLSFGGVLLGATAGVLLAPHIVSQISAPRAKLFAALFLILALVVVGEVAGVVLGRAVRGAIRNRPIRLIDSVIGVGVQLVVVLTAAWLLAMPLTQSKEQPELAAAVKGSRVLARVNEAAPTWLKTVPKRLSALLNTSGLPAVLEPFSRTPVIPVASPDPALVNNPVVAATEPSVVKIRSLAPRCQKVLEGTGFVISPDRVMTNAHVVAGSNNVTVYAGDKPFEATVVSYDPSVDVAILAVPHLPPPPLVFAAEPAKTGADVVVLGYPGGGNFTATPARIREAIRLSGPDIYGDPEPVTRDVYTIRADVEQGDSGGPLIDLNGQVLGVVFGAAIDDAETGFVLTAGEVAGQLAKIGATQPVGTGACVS
UGM FP inh – M. tuberculosis UGM enzyme inhibitors, primary screen, biochemical, fluorescence polarization, single point | UDP-galactopyranose mutase (Mycobacterium tuberculosis (strain ATCC 25618 / H37Rv)), … | purified UGM, fluorescence polarization probe displacement | inhibition, % at 10 µM | 320,000 tested, 0.06% active; in the data active = inhibition above about 10%, passing the limit was not always enough
FBA Mtb inh – Mtb FBA enzyme inhibitors, primary screen, biochemical, fluorescence, strain H37Rv; 360,000 tested, 2.3% active; inhibition, % at 1 µM; purified M. tuberculosis FBA, fluorescence read-out; Fructose-bisphosphate aldolase (Mycobacterium tuberculosis (strain ATCC 25618 / H37Rv)), …; in the data active = inhibition above about 27%;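 also: 0% = vehicle and 100% = reference inhibitor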
GDH-TPI inh – GDH-TPI coupling enzyme inhibitors, primary screen, artefact control for M. tuberculosis FBA inhibitor project, biochemical, absorbance, full deck; GDH-TPI coupled enzyme counterscreen, NADH absorbance; inhibition, % at 4.8 µM; 360,000 tested, 1.2% active; AID 588335, 2011; in the data active = inhibition above about 30%;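 also: 0% = DMSO wells and 100% = wells lacking the enzyme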
RecA intein inh – Mtb RecA intein splicing inhibitors, primary screen, biochemical, fluorescence, HTS; inhibition, % (test concentration not listed); AID 2221, 2009; 290,000 tested, 0.75% active; cell-free RecA intein splicing; in the data active = inhibition above about 30%;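 also: 0% = vehicle wells and 100% = reference inhibitor control wells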
An asterisk follows results filed as active; ? = inconclusive; / = no result given; + = active, no number. Hits are enriched below; roughly 4% of the tested compounds scored in any of these assays.

SMILES	Mtb bLac sens	Rv3671c protease	UGM FP inh	FBA Mtb inh	GDH-TPI inh	RecA intein inh
O=[N+]([O-])c1ccc(O)c(C2CCCCC2)c1	/	/	/	-9	8	/
Cc1cc(C)cc(CSCC(=O)N/N=C/c2ccc(OCC(=O)NCc3ccco3)cc2)c1	2	-9	3	0	4	1
CCn1cc(/C=C(\NC(=O)c2ccccc2F)C(=O)NCCCn2ccnc2)c2ccccc21	3	5	0	-5	33*	0
COc1ccc(C2CC(c3ccccc3)=NN2c2ccc(C(N)=O)cc2)cc1 (stereo not drawn)	-19	8	0	+	15	-234
COc1ccc(/C=C(/C#N)C(=O)Nc2cccc(C)c2C)cc1C(=O)O	-18	-2	1	0	37*	1
C=C1CCCC2OC(CC3=CC4/C(C)=C/CC(C)CC(/C=C(\C)C(O)C5CC(O)C(O)C(CCC(O)/C=C/C(C)=C/CCC6=NCCC(C3)C64C)O5)OC(=O)CC3OC(C(O)C1)C(O)C3O)CC(O)C2O (stereo not drawn)	/	/	/	-3	1	/
CCCC1CC(C#N)N(N(C)C)C1=C(C#N)C#N (stereo not drawn)	-13	4	-5	-1	-2	1
CN(CC(=O)Nc1ccccc1F)S(=O)(=O)c1ccc2c(c1)n(C)c(=O)c(=O)n2C	-6	8	1	3	4	0
Cc1cc(=O)oc2cc(NC(=O)CCOc3ccccc3)ccc12	49	-18	1	20	16	/
COc1ccc(-c2oc3ccccc3c(=O)c2OC(C)=O)cc1	80	2	1	+	46*	-23
CC(=O)NC(CC(=O)NCCN1C(=O)S/C(=C\c2ccccc2)C1=O)c1ccccc1 (stereo not drawn)	1	4	1	1	48*	/
COc1ccc(/C=N/NC(=O)c2ccc(C)nc2)cc1O	3	3	2	1	33*	0
NC(=S)N=Nc1c(O)[nH]c2ccccc12	2	1	/	-3	28	5
CC(C)c1ccc(N2C(=O)C(Cl)=C(N3CCOCC3)C2=O)cc1	11	12	-1	3	7	-22
COc1cc(-c2nc3cc(C)ccn3c2NC2CCCCC2)ccc1-c1ccc(C(C)=O)cc1	89	-3	0	10	7	-6
CC(=NOC(=O)C1CCCCC1)c1nccs1	/	/	/	3	51*	/
COc1ccc(C2CC(c3cccc(F)c3)=NN2c2ccc(S(N)(=O)=O)cc2)cc1 (stereo not drawn)	/	/	/	+	24	/
Cc1cc(C#Cc2c(-c3ccccc3)n(C)c3ccccc23)ccc1F	-2	-16	2	27*	16	4
Nc1ccc(-c2nc3ccccc3s2)cn1	8	0	-2	+	23	-1
CC(C)(O[C@@H]1O[C@H](CO)[C@@H](O)[C@H](O)[C@H]1O)[C@H]1Cc2cc3ccc(=O)oc3cc2O1	-3	-10	0	+	33*	-1
CCN(CC)C(=O)C1=C(C)N(Cc2ccc(C(C)(C)C)cc2)C(=O)C(CC(=O)NCC2CCCCC2)C1 (stereo not drawn)	/	/	/	0	-7	/
COc1ccc(/C=C(\NC(=O)c2cccs2)C(=O)Nc2ccc(C)cc2)cc1OC	5	-6	0	1	52*	-1
Cc1ccc(NC(=O)CN(C)C(=O)c2cc(-c3ccco3)nc3ccccc23)cc1	-8	-14	1	19	11	1
Cc1cccn2c(=O)c3cc(C(=O)NCCN4CCOCC4)n(C)c3nc12	-1	7	-2	121*	9	-41
COc1cc(OC)cc(C(=O)c2c(C)c(C#N)c3ccccn23)c1	/	/	/	-2	-3	1
SMILES	Mtb bLac sens	Rv3671c protease	UGM FP inh	FBA Mtb inh	GDH-TPI inh	RecA intein inh
Cc1cc(C(=O)NC2CCC(O)CC2)c(C)o1 (stereo not drawn)	-2	6	0	-2	-3	/
Clc1ncc2[nH]cnc2n1	9	7	0	0	9	1
NC(=O)c1ccc(NC(=O)COc2ccc([N+](=O)[O-])cc2Cl)cc1	3	4	0	6	4	-3
CC(C)=CCN1CCN(Cc2cccc3nccnc23)CC1CCO (stereo not drawn)	-3	7	-1	-2	31*	-1
CCOC(=O)N1CCC(NC(=O)CN(C)S(=O)(=O)c2cc3c(cc2Cl)NC(=O)CO3)CC1	-1	2	2	0	-6	2
Cc1nc2ccccc2n1CCC(=O)O	-13	1	0	-2	3	-1
O=C(CCN1C(=O)/C(=C\c2cccs2)SC1=S)Nc1ccc(C(=O)O)cc1	1	-6	1	-4	5	21
CC(=O)N(C)c1ccc(NC(=S)Nc2cccc3ccccc23)cc1	4	11	2	9	18	10
COc1ccc(NC(=O)C(Cl)=C(Cl)Cl)cn1	/	/	/	-5	-10	6
CCC(C)(C)C1CCc2[nH]nc(C(=O)NC(C)C)c2C1 (stereo not drawn)	1	0	-2	-2	8	/
Cc1cc[n+](-c2[nH]c(=O)sc2/C=N/N=C(\[O-])c2ccncc2)cc1C	99	11	-1	-4	35*	-4
Cc1ccc(SCC(=O)NC(=O)c2ccc(S(=O)(=O)N(C)C)cc2)cc1C	0	-2	-1	0	3	-2
C/C(CC(=O)Nc1ccc(Cl)cc1)=N\NC(=O)C(=O)N1CCCCC1	-9	-2	-1	0	5	78*
Cc1c(CC(=O)N2CCN(C(=O)C3COc4ccccc4O3)CC2)c(=O)oc2c(C)c(O)ccc12 (stereo not drawn)	-4	-5	-1	+	23	-149
Cc1ccc(S(N)(=O)=O)c(C)c1N1CCCC1=O	1	3	0	9	2	-1
CCOC(=O)C1CCN(S(=O)(=O)c2c(Cl)ccc3nonc23)CC1	?	-5	-1	0	0	41*
Cc1cc(=O)[nH]c(N/N=C/c2ccc(N(C)C)cc2)n1	-3	3	4	14	35*	-8
c1csc(CNc2ccn3nc(-c4ccc(OCCN5CCOCC5)cc4)cc3n2)c1	/	/	/	21	-2	/
Cc1ccc(-c2nc3nc4ccccc4nc3n2Cc2ccco2)cc1	-5	-1	0	14	46*	3
CCOC(=O)/C(C#N)=C/c1ccc(OC(=O)c2ccco2)c(OCC)c1	56	6	7	2	8	30
Cc1ccc(C(=O)N/N=C/c2ccc(-c3ccccc3[N+](=O)[O-])o2)cn1	1	-21	5	2	24	61*
O=C(c1cc(Cl)ccc1O)N1CCN(S(=O)(=O)Cc2ccccc2)CC1	1	14	-1	-1	2	/
Cc1cc(=O)nc2c3ccccc3n(C(C)C(=O)Nc3c(F)c(F)c(F)c(F)c3F)n12 (stereo not drawn)	-7	2	0	-3	-3	0
COc1cc(/C=N/NC(=O)/C(=C\c2ccc3c(c2)OCO3)NC(=O)c2ccccc2)ccc1O	8	4	3	-4	47*	-1

From PubChem BioAssay
